# Assay results taken from PubChem BioAssay AID652208 (Broad Institute, 2013).
# Measured potencies and affinities stand elsewhere. Calls of active or inactive are those of the source.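 How the source made its calls: active means Loss of cell signal with fitted half-effect dose at or below twice the top valid tested dose; inconclusive means Poor fit, or flat fit from -70 to -30 percent; inactive means Half-effect above limit, rising signal, or flat within 30 percent.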
# Assay: viability loss in HEK293T cells – cell-based, cherry-picks, cytotoxicity control for HIV Vif inhibitor project, dose response (AID 652208)
row,Compound,outcome
1,CCN1C(=O)NC(c2ccccc2)C1=O (configuration not stated),inactive
2,CN(C)c1ccc(C(O)Cc2nc3ccccc3n2C)cc1 (configuration not stated),inactive
3,O=C(Cn1c(=O)oc2cc(S(=O)(=O)N3CCCCC3)ccc21)N1CCc2ccccc21,inactive
4,CCN(C(=O)COc1ccc(C)cc1OC)c1cccc2ccccc12,inactive
5,CCC1=Nc2cc(C(=O)NCc3ccco3)ccc2Sc2ccc(C)cc21,inactive
6,COc1ccc(OC)c(NC(=O)c2nc(-c3ccccc3)oc2C)c1,inactive
7,COc1cccc(NC(=O)c2cc(C(=O)Nc3cccc(OC)c3)n(C)n2)c1,inactive
8,Cc1cccc(Nc2nc(-c3ccc(O)c(O)c3)cs2)n1,inactive
9,CNC(=O)c1ccc(NC(=O)c2cc(S(=O)(=O)N(C)C)ccc2N2CCCC2)cc1,inactive
10,N#Cc1cc2c(=O)n3ccccc3nc2n(-c2ccccc2Cl)c1=O,inactive
11,CC1(C)CC(=O)C2=C(C1)Nc1ccccc1N(C(=O)C1CC1)C2c1ccco1 (configuration not stated),inactive
12,O=C(Nc1ccc2c(c1)nc1n2CCOC1)c1ccccc1,inactive
13,COc1ccc(-c2cc(C(=O)Nc3cnn(Cc4ccccc4C)c3)no2)cc1OC,inactive
14,COc1c2ccoc2nc2c(OC)c(OC[C@@H](O)C(C)(C)O)ccc12,inactive
15,COc1ccc(CC(NC(C)=O)C(=O)NC2CCN(C(=O)c3ccccc3F)CC2)cc1 (configuration not stated),inactive
16,COc1ccc(CC(=O)OCC(=O)NCc2ccc(Cl)cc2)cc1,inactive
17,O=C(CCNC(=O)c1ccco1)Nc1ccc(OC(F)(F)F)cc1,inactive
18,CCCCn1c(-c2ccncc2)nc2c1c(=O)[nH]c(=O)n2CC(C)C,inactive
19,S=C(NC1CC1)N1CCc2ccccc2C1,inactive
20,COc1ccccc1C1C2=C(COC2=O)Nc2cc3c(cc21)OCO3 (configuration not stated),inactive
21,Cc1ccc2c(c1)N(CC(=O)NCC1CCCO1)C(=O)C(C(C)C)O2 (configuration not stated),inactive
22,CCN(CC)C(=O)c1sc2nc(-c3cccs3)cc(-c3cccs3)c2c1N,inactive
23,COc1ccccc1C(C)NC(=O)Cc1ccsc1 (configuration not stated),inactive
24,CCOc1ccc(N2C(=O)/C(=C/c3cccs3)N(CC(=O)OC)C2=S)cc1,inactive
25,COc1ccc(OC)c(/C(O)=C/C(=O)C(=O)Nc2cc(C)ccc2OC)c1,inactive
26,COCc1cc(C)nc(SCC(=O)Nc2cccc3cccnc23)c1C#N,inactive
27,COc1ccc2nc3ccccc3nc2c1NC(=O)c1ccc(Cl)cc1,inactive
